Among all 52,000 compounds or so, about 1,700 (3.3%) were called active. The sample holds actives, similar compounds and a random draw of the others, so the mix is not that of the screen. Cut-off read from the data, not from the text of the source: active = survival mostly below about 52% (no sharp cut-off); inactive = mostly above about 56%.
tested on: Wild type; assay: growth inhibition of S. aureus wild type versus tarO mutant, primary screen, teichoic acid synthesis inhibitors, RN4220, OD600 (AID 463173); details: S. aureus RN4220 wild type/DeltatarO growth, OD600, 18 h, hits give low values, screened at 18.75 µg/mL (by protocol)

Compound	survival
Cc1ccc(-c2nnc3ccccc3c2C(=O)Nc2cccc(C(F)(F)F)c2)cc1	120% (inactive)
COc1ccc(-c2nc3ccccc3n2Cc2ccc(C(C)C)cc2)cc1	-8% (active)
CC(C)Cn1c(=O)c2sccc2n2c(CCCC(=O)NCC(C)c3ccccc3)nnc12 (stereo not given)	96% (inactive)
Clc1ccc(-c2nnn3c2nc(N2CCCCC2)c2ccccc23)cc1	45% (inactive)
COC(=O)c1c(NC(=O)COc2ccc(OC)cc2)sc2c1CCC(C)C2 (stereo not given)	86% (inactive)
Cc1ccccc1CNC(=O)Cn1ncn2nc(-c3cccs3)cc2c1=O	120% (inactive)
O=C(C1CCN(c2ncnc3c2nc2n3CCCCC2)CC1)N1CCN(c2ccc(Cl)cc2)CC1	55% (inactive)
C/C=C/C(=O)Nc1ccc(Cl)c(Cl)c1	108% (inactive)
COc1ccc(OC)c(Nc2ncnc3c2cnn3-c2ccc(C)cc2)c1	14% (active)
Cc1ccc(Cn2c(C(C)NC(=O)c3ccccc3)nc3ccccc32)cc1 (stereo not given)	91% (inactive)
COC(=O)CCc1sc(Nc2ccc(OC)cc2)nc1-c1ccc(OC)cc1	77% (inactive)
Cc1ccc(-n2ncc3c(Nc4cccc(C)c4C)ncnc32)cc1	78% (inactive)
O=C(NCc1ccc(Cl)cc1)c1cc2ccc3cccnc3c2[nH]1	49% (inactive)
C=CCn1c2ccccc2c2ccccc21	80% (inactive)
CC(C)(C)OC(=O)N1CCC(c2c(C(=O)NCCN3CCOCC3)cnn2-c2ccc(F)cc2F)CC1	-3% (active)
COC(=O)c1c(NC(=O)CCCOc2cccc(C)c2)sc2c1CCC(C)C2 (stereo not given)	4% (active)
COc1ccc2c(c1)CCc1c(C(=O)Nc3c(C)nn(Cc4ccccc4C)c3C)noc1-2	26% (inactive)
CCOC(=O)c1sc2cccc(F)c2c1S(=O)(=O)NCc1ccccc1Cl	130% (inactive)
C=C(C)Cn1c(SCC(=O)c2ccccc2)nc2sc3c(c2c1=O)CCCC3	84% (inactive)
CC1CCCN(Cc2c(O)ccc3c(=O)c(-c4ccc(Cl)cc4)c(C(F)(F)F)oc23)C1 (stereo not given)	71% (inactive)
Cc1ccc(-c2nnc(SCc3ccccc3C#N)o2)cc1	66% (inactive)
CCOC(=O)C1CCN(S(=O)(=O)c2ccc3c(c2)NC(=O)C(C)C(=O)N3)CC1 (stereo not given)	114% (inactive)
O=C(CN1CCCN(Cc2ccc(F)cc2)S1(=O)=O)NCc1ccccc1Cl	78% (inactive)
COc1ccc(-c2noc(COc3cc(C)ccc3C)n2)cc1OC	0% (active)

Compound	survival
COc1ccc(Br)cc1CNC(=O)c1cc(=O)[nH]c2ccc(S(=O)(=O)N3CCCCC3C)cc12 (stereo not given)	105% (inactive)
O=C(Cn1nc(-c2nccc3ccccc23)oc1=O)N1CCCc2ccccc21	103% (inactive)
CCOC(=O)c1sc2ccccc2c1S(=O)(=O)Nc1ccc(C(C)=O)cc1	90% (inactive)
COc1ccc2c(c1)c1c(c(=O)n(CCc3ccccc3)c(=O)n1Cc1cccc(F)c1)n2C	63% (inactive)
O=C(/C=C(/O)c1cccnc1)C(F)(F)F	86% (inactive)
Cc1nc2nc(NCc3ccc(Cl)cc3)[nH]n2c(=O)c1Cc1ccccc1	61% (inactive)
CCOC(=O)c1sc2sc(C(=O)OCC)c(CN(CC)CC)c2c1CN(CC)CC	94% (inactive)
COc1ccc(-c2cc(C(=O)Oc3ccccc3)c3cc(C)ccc3n2)cc1	11% (inactive)
O=C(Cn1nnc(-c2ccccc2)n1)N1CCCCC1	109% (inactive)
c1ccc(Cn2nnnc2C(c2cccnc2)N2CCN(c3ccccc3)CC2)cc1 (stereo not given)	113% (inactive)
O=C(Nc1cccc(Cl)c1)c1cc2c(=O)[nH]c3ccccc3c2s1	63% (inactive)
CC(=O)N1CCC(N(Cc2ccc(C)o2)C(=O)Nc2ccccc2F)CC1	85% (inactive)
CCN(CC)C(=O)c1sc2c(c1C)c(=O)n(-c1ccc(Cl)c(Cl)c1)c(=O)n2Cc1cc(=O)n2ccccc2n1	118% (inactive)
CCOC(=O)c1cnc2c(ccc3ccccc32)c1Nc1cccc(OC)c1	68% (inactive)
Fc1ccccc1Nc1c2c(nc3ccccc13)CCC2	102% (inactive)
CCCCn1nc(NC(=O)c2cccc(Cl)c2)c2cc3ccccc3nc21	86% (inactive)
COc1ccc(C(=O)/C=C/c2cn(CC(O)CN(CC(C)C)CC(C)C)c3ccccc23)cc1 (stereo not given)	44% (inactive)
Cc1ccc(CSc2nc(-c3ccc(C(C)(C)C)cc3)nc3cc(=O)[nH]n23)cc1	113% (inactive)
Cc1ccc(NC(=O)Cn2cc(S(=O)(=O)N3CCCC3)c(S(=O)(=O)N3CCCC3)c2)cc1F	126% (inactive)
Cc1ccc(OCCCCn2c(-c3ccc(Cl)cc3)nc3ccccc3c2=O)cc1	67% (inactive)
O=C(CCC(=O)N1CC2CCCN2c2ccccc21)NCc1ccccc1Cl (stereo not given)	69% (inactive)
Cc1ccc(Sc2c(C)nn(C(C)(C)C)c2OC(=O)C(C)(C)C)cc1	-8% (active)
COc1ccc(-c2cc(C(F)(F)F)nc(NCc3ccc(Cl)cc3)n2)cc1	-3% (active)
COCCCNC(=O)c1[nH]c2ccccc2c1Sc1ccc(C)cc1	81% (inactive)

Compound	survival
O=S(=O)(c1cccc2nsnc12)N(CCOc1ccccc1)C1CCCCC1	99% (inactive)
Cc1cc(C)cc(NC(=O)CCCc2nnc3n(CC(C)C)c(=O)c4sccc4n23)c1	97% (inactive)
CCc1cccc(C)c1NC(=O)CN1C(=O)C2(SCC(=O)N2c2cccc(F)c2)c2ccccc21 (stereo not given)	136% (inactive)
CCCCc1c(C)nc2c(-c3ccc(Cl)cc3)c(C)[nH]n2c1=O	-13% (active)
CS(=O)(=O)n1c(=O)sc2ccccc21	121% (inactive)
COc1ccc(OCCn2c(NC(=O)c3ccc(OC)cc3)nc3ccccc32)cc1	-13% (active)
CN(C(=O)C1CCN(c2ncnc3c2nc2n3CCCCC2)CC1)c1ccccc1F	60% (inactive)
COc1ccccc1Nc1nc(-c2ccccc2F)nc2ccccc12	73% (inactive)
Cc1ccc(-c2csc(=Nc3ccccc3)n2CCCO)cc1	-7% (active)
CCOC(=O)c1cccc(NC(c2nnc(-c3ccccc3)o2)c2ccccc2F)c1 (stereo not given)	87% (inactive)
CC(C)(Oc1ccc(Cl)cc1)C(=O)Nc1ccc(-c2nc3ncccc3o2)cc1	74% (inactive)
COc1cccc(NC(=O)CSc2nccn2C2CCCC2)c1	73% (inactive)
Cc1ccc(Cl)cc1N1CCN(C(=O)c2ccc3c(Cl)c4c(nc3c2)CCCC4)CC1	29% (inactive)
COc1ccc(CCNc2nc(-c3ccccc3OC)cc(C(F)(F)F)n2)cc1OC	-8% (active)
CCCOc1ccc(-c2nc(N3CCCCC3)c3ccccc3n2)cc1	0% (active)
O=c1c(-c2cc(-c3ccccc3)nc3c2COc2ccc(Cl)cc2-3)coc2ccccc12	75% (inactive)
COc1ccc(-n2c(-c3ccc(C)cc3)cc3c2CC(C)(C)CC3=O)c(OC)c1	96% (inactive)
COc1ccc(OCc2nnc(-c3ccccc3)o2)cc1	106% (inactive)
Cc1cccc(N2CCN(C(=O)c3ccc4c(Cl)c5c(nc4c3)CCCC5)CC2)c1C	88% (inactive)
Cc1ccc(C)c(S(=O)(=O)c2cn(C)c3cc(F)c(F)cc3c2=O)c1	81% (inactive)
O=C(CCn1c(=O)c2cccn2c2cccnc21)NCc1ccccc1Br	93% (inactive)
CCOC(=O)c1ccc(N2C(=O)c3n[nH]c(-c4ccco4)c3C2c2ccc(F)cc2)cc1 (stereo not given)	9% (active)
Cc1nn(C(=O)c2ccccc2)c(C)c1S(=O)(=O)N1CCCCCC1	80% (inactive)
COc1ccc(C(=O)CC2(O)C(=O)N(Cc3ccccc3)c3ccc(Br)cc32)cc1 (stereo not given)	57% (inactive)

Compound	survival
Clc1ccc(OCc2nc3ccccc3n2Cc2ccccc2)c(Cl)c1	7% (active)
Fc1ccc(Nc2nc3nonc3nc2Nc2cccc(C(F)(F)F)c2)cc1	-1% (active)
COc1cc(-c2nc(-c3ccc4c(c3)[nH]c(=O)n4C)no2)cc(OC)c1OC	83% (inactive)
Cc1ccccc1Nc1c(-c2ccccc2)nc2cccc(C)n12	73% (inactive)
COc1ccc(-c2cn3nc(N4CCCC(C(=O)Nc5ccc(Cl)cc5C)C4)sc3n2)cc1 (stereo not given)	77% (inactive)
COc1ccc(CNC(=O)c2cc3oc4ccccc4c3n2C)cc1OC	64% (inactive)
CCCCn1c(C2CC(=O)N(c3ccc(OCC)cc3)C2)nc2ccccc21 (stereo not given)	84% (inactive)
Cc1nc(N2CCCC2)c2c(C(=O)Nc3cccc(Cl)c3)c(C)oc2n1	-3% (active)
Cc1ccc(C(C)C)c(OCCCn2c(=O)oc3ccccc32)c1	-2% (active)
COc1ccc(OC)c(NC(=O)c2cc3c(=O)oc4ccccc4c3s2)c1	103% (inactive)
CCCn1c2ccccc2c2cnn(CC(=O)NCC3CCN(Cc4ccc(C)cc4)CC3)c(=O)c21	-1% (active)
Cc1ccc(Cl)cc1-n1c(CCC(=O)O)ccc1-c1cccs1	64% (inactive)
CCc1nnc2c(N3CCN(c4cccc(C(F)(F)F)c4)CC3)nc3ccccc3n12	120% (inactive)
Cc1ccc(C(CC(=O)NCC2(c3ccccc3)CCCC2)c2ccccc2)c(O)c1 (stereo not given)	36% (inactive)
O=C(NC1CCCC1)C(c1ccc(O)cc1)N(C(=O)Cn1nnc(-c2cccs2)n1)C1CCCC1 (stereo not given)	100% (inactive)
Cc1ccc2nc(CSc3nnc(NC(=O)C(C)C)s3)cc(=O)n2c1	-3% (active)
CCN(c1ccccc1)S(=O)(=O)c1ccc(NC(=O)c2nc(SC)ncc2Cl)cc1	88% (inactive)
O=C(Nc1sc2c(c1C(=O)Nc1cccc(Cl)c1)CCCC2)c1cccs1	140% (inactive)
Cc1cccc(C)c1OCC(=O)N1CCC(c2nc3ccccc3o2)CC1	81% (inactive)
CCc1ccc(S(=O)(=O)NCCc2csc3nc(-c4ccccc4)nn23)s1	129% (inactive)
Cc1cccc(NC(=O)c2c(NC(=O)c3ccccc3)sc3c2CCC3)c1	80% (inactive)
CCOc1ccc(C(=O)/C=C/c2cn(CC(O)CN3CCc4ccccc43)c3ccccc23)cc1 (stereo not given)	69% (inactive)
COCCNC(=O)CSc1nnc(-c2ccc(OC)c(OC)c2)c(-c2ccc(OC)c(OC)c2)n1	68% (inactive)

— PubChem BioAssay AID463173 (ICCB-Longwood Screening Facility, Harvard Medical School, 2010)
